High-throughput results from PubChem.
The list is not random: actives were taken first. Their share in the collection is about 8.7%.
VACV Venus inh – vaccinia inhibition (Venus reporter); Vaccinia virus Venus reporter expression, fluorescence; Potency, µM (series often up to 36.5 µM), for the others: top-dose activity change, negative = inhibition, most hits filed as inhibitors; actives 0.46% (n = 330,000); calls by dose curve; tested in A549 cells; also: nearly all actives have a fitted effect of over 30% in size
AMA1-RON2 inh – inhibitors of Plasmodium falciparum AMA1-RON2 interaction. AlphaScreen AMA1-biotinylated RON2 peptide binding. Potency, µM (top dose mostly 58.2 µM), inactives show at the highest dose activity change, negative = inhibition, hits mostly inhibitors. actives 0.2% (n = 360,000);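 also: 0% = vehicle wells and -100% = peptide control; nearly all actives have a fitted effect of over 45% in size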
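AMA1 (3D7) with his tag at 25 nM final met compounds first, then biotinylated RON2 peptide at 25 nM; detection used donor plus acceptor beads, 10 µg/mL apiece, read by AlphaScreen after 30 min at room temperature.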
Vaccinia mCherry – inhibitors of vaccinia virus infection (mCherry reporter signal). Vaccinia virus mCherry reporter infection, fluorescence. Potency, µM (highest dose often 36.5 µM), without a hit: top-dose activity change, negative = inhibition, most hits filed as inhibitors. actives 0.63% (n = 310,000). AID 720579; calls by dose curve; tested in A549 cells; also: nearly all actives have a fitted effect of over 35% in size
Pf growth 48h – P. falciparum growth inhibition at 48 hours (one generation). P. falciparum luciferase growth in erythrocytes, 48 h. Potency, µM (top dose mostly 28.7 µM), without a hit: top-dose activity change, negative = inhibition, actives largely listed as inhibitors. actives 5.9% (n = 310,000). AID 504832
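Growth was read as firefly luciferase luminescence after a 48 h, 37 C, 5% CO2 exposure of compounds to reporter-bearing P. falciparum cultures (0.1% parasitemia, 2% hematocrit final) in Albumax-supplemented RPMI 1640.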
Pf growth 96h – inhibits malaria parasite growth, 96 h; P. falciparum luciferase reporter growth, 96 h; Potency, µM (titrated, usually from 28.7 µM), for inactives: top-dose activity change, negative = inhibition, hits mostly inhibitors; actives 6.9% (n = 320,000)
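Luminescence readout: decreased luciferase signal marks inhibited growth of reporter-expressing P. falciparum in infected red cells (2% hematocrit, 0.05% parasitemia final), exposed to compound two generations (96 h, 37 C, 5% CO2).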
An asterisk follows results filed as active; i = inactive; ? = inconclusive; · = not tested or not shown; ! = repeats disagree; [ ] = remark or other dose. Unless noted, calls follow the shape of the dose curve; as a rule, active = well fitted curve in the direction sought with a large enough effect; inconclusive = small, poorly fitted or top-dose-only effect, or another doubt; inactive = no such curve, though single readings can be large; an effect the other way counts as inactive or inconclusive. Unless noted, % is scaled to controls: 0 for no effect and ±100 for the full control effect; potency is read from the fitted curve at half-maximal effect.

SMILES	VACV Venus inh	AMA1-RON2 inh	Vaccinia mCherry	Pf growth 48h	Pf growth 96h
CCOc1ccc(NC(=O)C2CCCN(S(=O)(=O)c3c(C)noc3/C=C/N(C)C)C2)cc1 (stereo not drawn)	-4.5%	·	-8.8%	·	·
Nc1nc(CN2CCN(C(c3ccccc3)c3ccccc3)CC2)nc(Nc2ccccc2)n1	-11.7%	-16.4%	-28.9%	8.28µM*	4.65µM*
C/C(=N\Nc1nc(N2CCCCC2)nc(N2CCOCC2)n1)c1ccccc1O	-21.9%	21.9%	i	11.7µM*	-1.8%
Cn1c(N)c(C(=O)COC(=O)c2cc(-c3ccccc3)nc3ccccc23)c(=O)n(Cc2ccccc2)c1=O	-17.9%	8.5%	-25.3%	-3.9%	-23.8%
CC(=O)Nc1ccc(N(C(=O)Cn2nnc3ccccc32)C(C(=O)NCc2ccccc2)c2ccc(C)cc2)cc1 (stereo not drawn)	-5.4%	·	-5.0%	·	·
COCc1ccc(C(=O)Nc2cccc(S(=O)(=O)N(C)c3ccccc3)c2)cc1	-10.6%	-8.4%	i	·	·
COc1ccc(OC)c(Nc2nc(-c3sc(NC(=O)c4ccccc4)nc3C)cs2)c1	·	·	·	?	-21.9%
CC(=O)N1CCc2cc(S(=O)(=O)NC(Cc3ccccc3)C(=O)NCc3ccccc3Cl)ccc21 (stereo not drawn)	1.1%	·	-6.3%	·	·
CCn1c(=O)n(CC)c2cc(N3CCCC3)c(NC(=O)c3cccc(OC)c3)cc21	·	-18.1%	·	?	0.738µM*
CN(C(=O)CSc1nc2ccccc2n1Cc1cccc(C(F)(F)F)c1)c1ccccc1	-13.0%	·	-18.9%	·	·
Cc1ccc(S(=O)(=O)N/N=C/c2cccc3nccnc23)cc1	·	0.8%	·	-2.0%	-7.5%
O=C(NN=Cc1cccc(O)c1O)c1ccccc1	?	8.5%	10µM*	·	·
COc1cccc(C(C(=O)NC2CCCCC2)N(C(=O)Cc2cccs2)c2ccc(-n3cnnn3)c(OC)c2)c1 (stereo not drawn)	·	-3.8%	·	10.4µM*	4.7%
O=C(CC1C(=O)NCCN1C(=O)Nc1ccccc1)Nc1ccc(F)cc1 (stereo not drawn)	-6.5%	26.7%	i	8.9%	-3.9%
CC1(C)CC(Nc2ccc(Nc3ccccc3)cc2)CC(C)(C)N1	-2.6%	-23.3%	-6.7%	3.29µM*	7.38µM*
CCc1cc[n+](CC(=O)c2ccc(F)cc2)cc1C(=O)O	-9.8%	·	-15.8%	·	·
OC1=C(O)c2nc3ccccc3nc21	·	1.0%	·	?	?
CCOc1ccc(C(=O)Nc2cc3c(cc2N2CCCC2)n(CC)c(=O)n3CC)cc1OCC	·	0.0%	·	?	11.7µM*
CCOC(=O)c1ccc(NC(=O)Nc2c[nH]c(=O)[nH]c2=O)cc1	-6.4%	·	-9.0%	·	·
Cn1c2c(c(=O)n(C)c1=O)[C@@]1(C(=O)Nc3ccccc31)C(C#N)=C(N)O2	6.1%	-3.0%	-14.9%	?	13.1µM*
CN(C)c1ccc(-c2noc(C3CC(=O)N(c4ccc5c(c4)OCCO5)C3)n2)cc1 (stereo not drawn)	-6.2%	·	-13.5%	·	·
CCOc1ccc(NC(=O)Cn2c(=O)n(-c3ccc(C)cc3)c(=O)c3cc(OC)c(OC)cc32)cc1	-0.6%	·	-16.2%	·	·
O=C(NCc1ccccc1)c1cccnc1	·	-2.8%	·	10.2%	-2.7%
COc1ccc(S(=O)(=O)NCCc2cn3ccsc3n2)cc1	-9.7%	·	-10.9%	·	·
Cc1csc[n+]1CC(=O)c1ccccc1	-7.4%	·	i	·	·
SMILES	VACV Venus inh	AMA1-RON2 inh	Vaccinia mCherry	Pf growth 48h	Pf growth 96h
Cc1ccc(NC(=S)N=Nc2c(O)n(C)c3ccc(S(=O)(=O)N4CCOCC4)cc23)cc1	-22.1%	15.9%	-18.2%	2.62µM*	?
O=S(=O)(c1ccc(Br)cc1)n1c(Cc2ccccc2)nc2ccccc21	2.9%	-1.0%	-14.2%	-7.1%	?
Cc1ccccc1-n1c(C)cc(/C=C(\C#N)C(=O)NCC2CCCO2)c1C (stereo not drawn)	-9.6%	2.5%	-13.9%	-77.5%	8.28µM*
COc1ccc(C(=O)c2sc(Nc3cccc(OC)c3)c(C(=O)Nc3cccc(C)c3C)c2N)cc1	·	67.2%	·	·	11.7µM*
COc1ccc(NC(=O)Cn2cc(C(=O)c3ccccc3OC)c(=O)c3ccc(C)nc32)cc1OC	-10.0%	·	-11.6%	·	·
Cc1ccccc1OCC(=O)NCC(c1ccc(Cl)cc1)N1CCCCC1 (stereo not drawn)	-10.7%	·	-10.0%	·	·
Cc1cc(CC(C)CC(C)(C)C)n(O)c(=O)c1 (stereo not drawn)	?	·	1µM*	4.78µM*	3.01µM*
O=[N+]([O-])c1ccc(O)c2cccnc12	0.1%	2.5%	-5.5%	1.8%	47.3%[5.75 µM]
Cc1c(CNCCc2ccc(Cl)cc2)c(C(=O)O)c(C)n1-c1ccccc1	-2.0%	0.0%	-12.8%	11.8%	11.7µM*
O=C(CCCC(=O)n1cnc2ccccc21)n1cnc2ccccc21	-17.1%	-0.5%	·	2.4%	3.0%
COc1ccccc1C(=O)N[C@@H]1c2ccccc2C2(CCN(Cc3c(O)cccc3OC)CC2)[C@H]1O	?	·	-17.1%	·	·
C=C(C)c1cccc(C(C)(C)NC(=O)N2CCCC2)c1	-1.6%	-4.7%	·	-11.6%	13.1µM*
CCOc1ccc(NC(=O)CN(C)C(=O)CSCc2cccc(C)c2)cc1OCC	-26.9%	-0.7%	-1.7%	?	14.7µM*
COc1ccc(-n2nc(C(=O)N3CCN(c4ccccc4OC)CC3)c3c4ccccc4n(C)c3c2=O)cc1Cl	-6.5%	·	-12.7%	·	·
C=CC[C@@H](CC(=O)N(CCO)Cc1ccccc1)C(=O)N[C@@H](COC(=O)[C@@H](CC=C)Cc1ccc(F)cc1)Cc1c[nH]c2ccccc12	10µM*	-13.5%	?	·	·
O=C(NCCCN1CCCCCC1)c1ccc2c(c1)sc1nc(-c3ccccc3)cn12	?	·	-15.9%	·	·
CC(C)c1ccccc1OCC(=O)N1CCCCCCC1	-2.0%	17.1%	-11.8%	20.9%	4.15µM*
Cc1c(NS(=O)(=O)c2ccc(C(C)(C)C)cc2)c(=O)n(-c2ccccc2)n1C	2.1%	·	1.7%	·	·
CCOC(=O)c1cnn(-c2c(Cc3ccccc3)c(C)nc3c(-c4ccccc4)c(C)nn23)c1N	·	-6.4%	·	11.7µM*	·
Cn1cc(S(=O)(=O)N2CCOCC2)cc1C(=O)Nc1ccc(Cl)cc1	-10.0%	24.5%	-2.7%	29.7%	7.38µM*
COc1cccc(OC)c1C(=O)NC(=S)Nc1cc(-c2nc3ccccc3[nH]2)ccc1Cl	-25.1%	3.4%	-14.2%	4.15µM*	?
Cc1cc(Oc2cnn(C(C)(C)C)c(=O)c2Cl)cc(C(C)C)c1	·	6.2%	·	11.7µM*	8.28µM*
CCOC(=O)c1c(C)[nH]c(C(=O)CSc2nnc(-c3cccs3)n2Cc2ccccc2)c1C	·	-7.0%	·	?	?
COc1cccc(CNC(=O)NCc2noc3ccc(C)cc23)c1	-11.8%	·	-10.8%	·	·
